# According to PubChem BioAssay (Tox21):
# Inconclusive results are not listed. A number with no mark means an inactive call. Calls of active or inactive are those of the source. Calls follow the shape of the full dose curve.
# Molecular target: Muscarinic acetylcholine receptor M1 (Homo sapiens) (UniProt P11229)
# Experiment: Cholinergic receptor muscarinic 1 (CHRM1) small molecule antagonists, cell-based qHTS assay (AID 1963588); also: nearly all actives have a fitted effect of over 40% in size
# Conditions: CHRM1-CHO antagonist mode, calcium flux fluorescence; series mostly up to 61.5 µM; activity, negative = inhibition: at the top concentration
# Method in brief: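 Compounds were tested at 15 concentrations in three independent runs. Dye-loaded CHRM1-CHO cells were exposed 5 min at room temperature before stimulation by acetylcholine added at 50nM. Intracellular calcium was read kinetically on FDSS for 3 min.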
# % is scaled to controls: 0 for no effect and ±100 for the full control effect.
# Chain of Muscarinic acetylcholine receptor M1 (Homo sapiens) (P11229 whole entry, looked up): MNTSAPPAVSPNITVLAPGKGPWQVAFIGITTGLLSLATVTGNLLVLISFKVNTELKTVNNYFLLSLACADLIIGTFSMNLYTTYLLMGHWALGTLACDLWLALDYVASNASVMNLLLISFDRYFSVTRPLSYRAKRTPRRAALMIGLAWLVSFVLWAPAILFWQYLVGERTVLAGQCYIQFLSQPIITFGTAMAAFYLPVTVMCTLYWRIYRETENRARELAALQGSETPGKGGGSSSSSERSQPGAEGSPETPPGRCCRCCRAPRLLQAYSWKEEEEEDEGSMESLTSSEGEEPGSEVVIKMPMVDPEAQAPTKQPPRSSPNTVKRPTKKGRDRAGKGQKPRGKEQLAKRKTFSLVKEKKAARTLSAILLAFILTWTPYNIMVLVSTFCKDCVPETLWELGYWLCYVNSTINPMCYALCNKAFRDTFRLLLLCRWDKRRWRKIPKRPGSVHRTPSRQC
SMILES,"activity, negative = inhibition",Potency
OCCOc1ccc(OCCO)cc1,15.7%,–
N#CCC(=O)O,–,inactive
Nc1ncnc2c1ncn2[C@@H]1O[C@H](COP(=O)(O)O)[C@@H](O)[C@H]1O,-0.325% [at 28.3 µM],–
CCc1ccc(C)nc1,7.22%,–
CN(C)c1ccc(/C=C/c2ccc([N+](=O)[O-])cc2)cc1,-8.69% [at 5.58 µM],–
C/C=C(\C)C(=O)OC/C=C(\C)CCC=C(C)C,1.62%,–
CC(=O)/C=C/C1C(C)=CCC(C)C1(C)C (stereo unspecified),5.27%,–
Cc1cccc(C)c1NC(=O)CC12CCCN1CCC2,-21.7% [at 28.3 µM],–
CC(=O)N1CCN(c2ccc(O)cc2)CC1,0% [at 28.3 µM],–
C=C(C)C(=O)OCCCCCCOC(=O)C(=C)C,-12%,–
O=C1CCN(c2ccccc2)N1,10.9%,–
Cl/C(=C\n1cncn1)c1ccc(Cl)cc1Cl,17.2% [at 28.3 µM],–
COc1cc(C(=O)N2CCCCCCC2)cc(OC)c1OC,-2.67% [at 28.3 µM],–
Clc1nc2ccccc2s1,28.6%,–
CN1N=C(C(N)=O)CCC1=O,14.5% [at 28.3 µM],–
CCCCC(CC)CCC(CC(C)C)OS(=O)(=O)O (stereo unspecified),0.618%,–
CSc1cnccn1,-1.73%,–
CCCCCCCOC(=O)c1ccccc1C(=O)OCCCCCCC,-1.38%,–
CC1CC(=O)CC(C)(C)C1 (stereo unspecified),-26.1%,–
O=[Si]=O,3.4%,–
CCCCCCCC(OC)OC,-3.82% [at 28.3 µM],–
NS(=O)(=O)c1cc2c(cc1Cl)NC(CC1CCCC1)NS2(=O)=O (stereo unspecified),-4.5% [at 28.3 µM],–
N#CCc1cccc(C(F)(F)F)c1,38.5%,–
CC(C)(c1cc(Br)c(O)c(Br)c1)c1cc(Br)c(O)c(Br)c1,12.4%,–
Clc1ccccc1-c1nc(-c2ccncc2)no1,7.32% [at 28.3 µM],–
CC(=O)C(C)O (stereo unspecified),-3.25%,–
